HP1b chromo inh: inhibitors of HP1-beta chromodomain binding to methylated histone tails; P83916; AlphaScreen HP1-beta / biotin-H3K9me3 peptide binding; Potency, µM (titrated, usually from 114 µM), for the others: top-dose activity change, negative = inhibition, most hits filed as inhibitors; hit rate 0.56% among 390,000; AID 540317; note: potency is the fitted concentration of half-maximal effect; nearly all actives have a fitted effect of over 70% in size
Target sequence (P83916 whole entry, looked up): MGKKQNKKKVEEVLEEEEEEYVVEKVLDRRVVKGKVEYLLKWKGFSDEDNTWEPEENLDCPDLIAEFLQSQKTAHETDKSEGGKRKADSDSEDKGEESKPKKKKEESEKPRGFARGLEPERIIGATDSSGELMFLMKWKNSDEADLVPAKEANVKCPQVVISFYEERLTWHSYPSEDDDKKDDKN
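Compound inhibition of the preformed complex between 50 nM HP1-beta and 50 nM biotinylated H3K9me3 peptide was read by AlphaScreen. Buffer was PBS pH 7.4 with 0.01% Tween-20. Incubations ran 30 min at room temperature, with 10 ug/mL donor/acceptor beads.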
Six1-Eya2 blk: Six1/Eya2 interaction inhibition | Q15475+O00167 | hit rate 0.56% among 360,000 | activity change, % (test concentration not listed) | AID 651725 | AlphaScreen GST-Six1/His-Eya2 binding, biochemical; hits give low values; in the data active = activity change below about -65%; inconclusive = mostly about -30% to -63%; note: % is set by controls: 0 for no effect and ±100 for the full control effect
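AlphaScreen with GST-Six1 and His-Eya2 (5X mix: 250 nM and 500 nM), glutathione donor and nickel acceptor beads; buffer 50 mM Tris pH 8.0, 300 mM NaCl, 1 mM TCEP; 1 h at 37 C in the dark.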
BAZ2B inh: inhibitors of human BAZ2B bromodomain | Q9UIF8 | AlphaScreen BAZ2B-H3K14Ac peptide displacement | Potency, µM (top dose mostly 114 µM), for the others: at the highest dose activity change, negative = inhibition, actives largely listed as inhibitors | hit rate 4.4% among 360,000; note: potency is the fitted concentration of half-maximal effect; % is set by controls: 0 for no effect and ±100 for the full control effect; nearly all actives have a fitted effect of over 60% in size
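Multi-concentration screen (max 110 uM) measuring displacement of acetylated histone H3 peptide from BAZ2B by AlphaScreen, using 50 nM protein, 50 nM peptide and 10 ug/mL streptavidin donor plus Ni-chelate acceptor beads.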
CtBP-E1A blk: blocks the CtBP interaction with E1A; AlphaScreen GST-E1A/His-CtBP binding, 1536-well; hits give low values; activity change, % (test concentration not listed); hit rate 0.49% among 340,000; in the data active = activity change below about -65%; inconclusive = mostly about -30% to -63%; note: % is set by controls: 0 for no effect and ±100 for the full control effect
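In 5 uL wells, 23 nL compound meets equimolar GST-E1A and His-CtBP (5X stock 125 nM each) for 2 h, 37 °C. Beads (5X, 50 ug/mL) then 1 h, 37 °C, dark.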
JMJD2A Tudor inh: JMJD2A Tudor domain (human) inhibition | Potency, µM (top dose mostly 114 µM), for the others: at the top dose activity change, negative = inhibition, actives largely listed as inhibitors | AlphaScreen JMJD2A-Tudor / H3K4me3 peptide binding | O75164 | hit rate 4.4% among 390,000; note: potency is the fitted concentration of half-maximal effect; % is set by controls: 0 for no effect and ±100 for the full control effect; nearly all actives have a fitted effect of over 50% in size
G9a inh: blocks human histone lysine methyltransferase G9a. Q96KQ7. G9a H3K9 monomethylation, AlphaScreen, 2 h. Potency, µM (titrated, usually from 102 µM), inactives show top-dose activity, negative = inhibition, actives largely listed as inhibitors. hit rate 8.8% among 350,000. AID 504332; note: potency is the fitted concentration of half-maximal effect; % is set by controls: 0 for no effect and ±100 for the full control effect; nearly all actives have a fitted effect of over 75% in size
Target sequence (Q96KQ7 913-1193 limits assumed): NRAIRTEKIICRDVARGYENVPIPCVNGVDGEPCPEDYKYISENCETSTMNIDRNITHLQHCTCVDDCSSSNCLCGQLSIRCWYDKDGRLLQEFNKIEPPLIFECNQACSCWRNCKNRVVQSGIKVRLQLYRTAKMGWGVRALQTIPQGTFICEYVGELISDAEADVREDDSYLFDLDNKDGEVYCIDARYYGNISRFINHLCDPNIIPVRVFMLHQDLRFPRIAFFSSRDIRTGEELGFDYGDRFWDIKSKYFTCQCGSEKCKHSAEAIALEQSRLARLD
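AlphaScreen detection with an anti-monomethyl H3K9 antibody quantified product after a 2 h room-temperature reaction containing 500 nM biotinylated H3K9 peptide, 20 µM SAM and 20 nM enzyme, which had been preincubated 15 min with compound.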
* = called active by the depositor; ? = inconclusive; · = no result given; [ ] = another dose, or the depositor's remark. Sampled rows, rich in hits. Any-hit rate of the full collection: about 10%. Unless noted, calls come from the whole dose curve; as a rule, active = well fitted inhibition curve with a large enough effect; inconclusive = small, poorly fitted or top-dose-only effect; inactive = no such curve, though single readings can be large or run the other way.

SMILES	HP1b chromo inh	Six1-Eya2 blk	BAZ2B inh	CtBP-E1A blk	JMJD2A Tudor inh	G9a inh
Cc1c(NC(=O)Nc2cccs2)cccc1[N+](=O)[O-]	9.6%	-6.5	1.6%	-5.2	-28.2%	?
N#Cc1ccc(OCC(=O)Nc2cc(S(=O)(=O)N3CCOCC3)ccc2N2CCOCC2)cc1	16.4%	16.7	-7.1%	4.6	0.4%	70.8µM*
Cc1ccc(CNc2ccc(CNc3ncn[nH]3)cc2)cc1	-7.0%	-11.8	?	-0.7	?	?
Cc1ccc2c(c1)c1c(n2CC(O)Cn2c(C)nc3ccccc32)/C(=N\O)CCC1 (configuration not stated)	-9.7%	-18.3	?	-7.5	?	17.8µM*
Cc1cccc(C(=O)N2CCCCCC2)c1	9.9%	2.1	8.1%	-4.8	1.3%	18.0%
Cc1nc2ccc(NC(=O)COc3ccccc3)cc2s1	32.6%	3.2	2.7%	4.7	-9.9%	-2.7%
C=CCn1c(COc2cccc(C)c2C)nnc1SCC(=O)N1CCN(c2ccccc2)CC1	-11.0%	-10.5	?	5.5	?	3.98µM*
CCOc1cc(/C=C(\C#N)c2[nH]nc(N)c2C#N)ccc1O	21.8%	-67.2*	-33.6%	-81.5*	-33.3%	?
O=C(Nc1ccccc1C(=O)N1CCN(Cc2ccccc2)CC1)c1ccccn1	27.6%	-25.7	-1.9%	2.5	?	14.1µM*
COc1cccc(CNc2ccc3c(c2)nc(C)n3C)c1OC	24.7%	1.7	-25.5%	·	-18.3%	35.5µM*
CCc1nc(C#N)c(N2CCCCC2)o1	10.3%	11.8	-37.2%	-0.1	-22.1%	-33.4%[59 µM]
Cc1nc2ccc(S(=O)(=O)Nc3cccc(-c4nc5cccnc5s4)c3C)cc2s1	-2.1%	-2.8	-34.4%	-5.1	-30.6%	50.1µM*
COc1cc(S(=O)(=O)N(Cc2cccc(OC)c2OC)CC2CCCO2)ccc1-n1cnnn1 (configuration not stated)	29.1%	-6.5	-38.8%	-5.1	-21.5%	50.1µM*
Nc1cc(C(=O)O)c(N)c2c1C(=O)c1ccccc1C2=O	14.1µM*	-80.3*	14.1µM*	-91.7*	?	?
CN(C)S(=O)(=O)c1cccc(NC(=S)Nc2cccc3cnccc23)c1	?	3.3	17.8%	?	-35.2%	·
O=C(O)Cc1sc(Nc2ccccc2Cl)nc1-c1ccccc1	11.3%	·	-22.0%	·	-18.7%	-4.5%[59 µM]
COc1ccc(N2CC(C(=O)Nc3nnc(SCC(=O)N4CCOCC4)s3)CC2=O)cc1 (configuration not stated)	4.6%	-12.9	-23.2%	-6.7	-25.6%	35.5µM*
CCOC(=O)C1=C(CSc2nc3c(cc2C#N)CN(C)CC3)OC(N)=C(C#N)C1c1ccc(F)cc1 (configuration not stated)	-6.6%	-25.9	?	-1.5	?	39.8µM*
Cc1ccc2nc(-c3ccc(O)c(O)c3)cn2c1	?	-8.7	50.1µM*	-7.9	22.4µM*	·
COc1ccc(Cl)cc1NS(=O)(=O)c1c(C)nc2scc(C)n2c1=O	39.3%	·	-10.3%	·	-15.4%	16.9%[59 µM]
CCC(C(=O)Nc1cc(C)ccc1OC)n1nnc(C(=O)OC)c1C(=O)OC (configuration not stated)	14.6%	·	2.8%	·	-13.4%	1.6%[59 µM]
CCOc1cccc(OCCCCn2ccnc2)c1	?	-10.7	50.1µM*	0.1	6.31µM*	?
CCOC(=O)c1c(NC(=O)/C=C/c2ccc(C)cc2)sc(C(C)=O)c1C	35.9%	·	10.9%	·	-10.1%	?
COc1ccc(/C=N/Nc2cc(C)nc3ccc(OC)cc23)c(OC)c1	-14.7%	4.4	-36.4%	-27.0	?	44.7µM*
COc1ccc(Cl)cc1N/C(N)=N/c1nc(C)cc(=O)[nH]1	24.3%	11.6	-11.9%	8.8	?	20µM*
